Laboratory results: PubChem BioAssay AID1159580 (chemical genetic matrix, 2015)
In all, about 5,500 compounds went through this assay and about 2,000 (36%) were called active. Not shown: some 18% with an inconclusive outcome. Rule as the data show it: active = normalized growth mostly below about 0.91 (no sharp cut-off); inconclusive = no clear call, values can overlap the other calls; inactive = mostly above about 0.92. The list shows a part of the results.

Assay: chemical genetic growth profiling, strain panel (AID 1159580);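 also: tested at 20 µM; growth read once vehicle control cultures reached saturation at 30 °C; 1 = growth at the plate median or of vehicle wells; lower values mean less growth of the strain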
Conditions: growth OD

Measured: normalized growth

CC1CC[C@@]2(OC1)O[C@H]1CC3C4CC[C@@H]5C[C@@H](O)CC[C@]5(C)C4CC[C@]3(C)[C@H]1[C@@H]2C (some centres not stated)
inactive: S. cerevisiae deletion strains, locus YJR066W, strain TOR1, stronger effect = lower value 0.937 | S. cerevisiae deletion strains, locus YJR075W, strain HOC1, stronger effect = lower value 1.03 | S. cerevisiae deletion strains, locus YKL009W, strain mrt4, stronger effect = lower value 0.988 | S. cerevisiae deletion strains, locus YKL068W, stronger effect = lower value 0.985 | S. cerevisiae deletion strains, locus YKL085W, strain MDH1 (second series), stronger effect = lower value 0.969 | S. cerevisiae deletion strains, locus YKL085W, strain MDH1, stronger effect = lower value 0.969 | S. cerevisiae deletion strains, locus YKL160W, strain elf1, stronger effect = lower value 1.02 | S. cerevisiae deletion strains, locus YKL190W, strain CNB1, stronger effect = lower value 1.03 | S. cerevisiae deletion strains, locus YKR001C, strain vps1, stronger effect = lower value 1.01 | S. cerevisiae deletion strains, locus YKR026C, strain gcn3, stronger effect = lower value 1.03 | S. cerevisiae deletion strains, locus YLL026W, stronger effect = lower value 1.02 | S. cerevisiae deletion strains, locus YLL041C, strain sdh2, stronger effect = lower value 1.02 | S. cerevisiae deletion strains, locus YLR027C, strain aat2, stronger effect = lower value 1.05 | S. cerevisiae deletion strains, locus YLR039C, strain RIC1, stronger effect = lower value 1.09 | S. cerevisiae deletion strains, locus YLR058C, strain SHM2, stronger effect = lower value 1.04 | S. cerevisiae deletion strains, locus YLR102C, strain apc9, stronger effect = lower value 1.01 | S. cerevisiae deletion strains, locus YLR113W, strain HOG1, stronger effect = lower value 0.996 | S. cerevisiae deletion strains, locus YLR221C, strain rsa3, stronger effect = lower value 1.03 | S. cerevisiae deletion strains, locus YLR258W, strain gsy2, stronger effect = lower value 1.03 | S. cerevisiae deletion strains, locus YLR262C, strain YPT6 (second series), stronger effect = lower value 0.987 | S. cerevisiae deletion strains, locus YLR268W, strain sec22, stronger effect = lower value 1.02 | S. cerevisiae deletion strains, locus YLR320W, strain mms22, stronger effect = lower value 1.04 | S. cerevisiae deletion strains, locus YLR330W, strain CHS5, stronger effect = lower value 1.02 | S. cerevisiae deletion strains, locus YLR342W, strain FKS1 (second series), stronger effect = lower value 1.03 | S. cerevisiae deletion strains, locus YLR342W, strain FKS1, stronger effect = lower value 1.03 | S. cerevisiae deletion strains, locus YLR370C, strain arc18, stronger effect = lower value 1.02 | S. cerevisiae deletion strains, locus YLR371W, strain rom2, stronger effect = lower value 1.01 | S. cerevisiae deletion strains, locus YLR384C, strain iki3, stronger effect = lower value 1.01 | S. cerevisiae deletion strains, locus YLR418C, strain cdc73, stronger effect = lower value 1.04 | S. cerevisiae deletion strains, locus YML016C, strain PPZ1, stronger effect = lower value 1.02 | S. cerevisiae deletion strains, locus YML032C, strain rad52, stronger effect = lower value 1.01 | S. cerevisiae deletion strains, locus YML120C, strain ndi1, stronger effect = lower value 1.04 | S. cerevisiae deletion strains, locus YML124C, strain tub3, stronger effect = lower value 0.998 | S. cerevisiae deletion strains, locus YMR058W, strain fet3, stronger effect = lower value 1.02 | S. cerevisiae deletion strains, locus YMR078C, strain ctf18, stronger effect = lower value 0.998 | S. cerevisiae deletion strains, locus YMR125W, strain sto1, stronger effect = lower value 1.04 | S. cerevisiae deletion strains, locus YMR129W, stronger effect = lower value 1.01 | S. cerevisiae deletion strains, locus YMR205C, strain PFK2, stronger effect = lower value 1.02 | S. cerevisiae deletion strains, locus YMR223W, strain ubp8, stronger effect = lower value 1 | S. cerevisiae deletion strains, locus YMR231W, strain pep5, stronger effect = lower value 1.02 | S. cerevisiae deletion strains, locus YMR307W, strain GAS1, stronger effect = lower value 1.21 | S. cerevisiae deletion strains, locus YNL067W, strain RPL9B, stronger effect = lower value 1.03 | S. cerevisiae deletion strains, locus YNL071W, strain lat1, stronger effect = lower value 1.04 | S. cerevisiae deletion strains, locus YNL183C, strain NPR1, stronger effect = lower value 0.941 | S. cerevisiae deletion strains, locus YNL209W, strain ssb2, stronger effect = lower value 1.01 | S. cerevisiae deletion strains, locus YNL233W, strain BNI4, stronger effect = lower value 1.07 | S. cerevisiae deletion strains, locus YNL248C, strain rpa49, stronger effect = lower value 1.02 | S. cerevisiae deletion strains, locus YNL250W, strain rad50, stronger effect = lower value 1.05 | S. cerevisiae deletion strains, locus YNL271C, strain bni1, stronger effect = lower value 1 | S. cerevisiae deletion strains, locus YNL298W, strain CLA4, stronger effect = lower value 1.05 | S. cerevisiae deletion strains, locus YNL307C, strain MCK1, stronger effect = lower value 1 | S. cerevisiae deletion strains, locus YNL322C, strain KRE1 (second series), stronger effect = lower value 1.05 | S. cerevisiae deletion strains, locus YNL322C, strain KRE1, stronger effect = lower value 1.02 | S. cerevisiae deletion strains, locus YNR049C, strain mso1, stronger effect = lower value 1.02 | S. cerevisiae deletion strains, locus YNR052C, strain pop2, stronger effect = lower value 0.995 | S. cerevisiae deletion strains, locus YOL012C, strain htz1 1.12 | S. cerevisiae deletion strains, locus YOL147C, strain pex11, stronger effect = lower value 1.03 | S. cerevisiae deletion strains, locus YOR001W, strain rrp6, stronger effect = lower value 1.05 | S. cerevisiae deletion strains, locus YOR061W, strain CKA2, stronger effect = lower value 1.02 | S. cerevisiae deletion strains, locus YOR069W, strain VPS5, stronger effect = lower value 1.02 | S. cerevisiae deletion strains, locus YOR070C, strain gyp1, stronger effect = lower value 1.01 | S. cerevisiae deletion strains, locus YOR080W, strain dia2, stronger effect = lower value 1.02 | S. cerevisiae deletion strains, locus YOR083W, strain WHI5, stronger effect = lower value 1.02 | S. cerevisiae deletion strains, locus YOR106W, strain vam3, stronger effect = lower value 1.04 | S. cerevisiae deletion strains, locus YOR136W, strain idh2, stronger effect = lower value 1.01 | S. cerevisiae deletion strains, locus YOR144C, strain elg1, stronger effect = lower value 1 | S. cerevisiae deletion strains, locus YOR184W, strain ser1, stronger effect = lower value 1 | S. cerevisiae deletion strains, locus YOR231W, strain MKK1, stronger effect = lower value 0.99 | S. cerevisiae deletion strains, locus YOR265W, strain rbl2, stronger effect = lower value 1.01 | S. cerevisiae deletion strains, locus YOR270C, strain vph1, stronger effect = lower value 1.14 | S. cerevisiae deletion strains, locus YOR290C, strain snf2, stronger effect = lower value 1.1 | S. cerevisiae deletion strains, locus YOR316C, strain cot1, stronger effect = lower value 0.992 | S. cerevisiae deletion strains, locus YPL051W, strain arl3, stronger effect = lower value 1.02 | S. cerevisiae deletion strains, locus YPL078C, strain atp4, stronger effect = lower value 1.05 | S. cerevisiae deletion strains, locus YPL106C, strain sse1, stronger effect = lower value 1.02 | S. cerevisiae deletion strains, locus YPL240C, strain hsp82, stronger effect = lower value 1.02 | S. cerevisiae deletion strains, locus YPL241C, strain CIN2, stronger effect = lower value 1.03 | S. cerevisiae deletion strains, locus YPL256C, strain CLN2, stronger effect = lower value 0.984 | S. cerevisiae deletion strains, locus YPR119W, strain clb2, stronger effect = lower value 1.01 | S. cerevisiae deletion strains, locus YPR141C, strain kar3, stronger effect = lower value 1 | S. cerevisiae deletion strains, locus YPR163C, strain tif3, stronger effect = lower value 1.01 | S. cerevisiae deletion strains, locus YPR167C, strain met16, stronger effect = lower value 1.02 | S. cerevisiae deletion strains, strain wtn01, stronger effect = lower value 1.01 | S. cerevisiae strains, strain wild type, stronger effect = lower value 1.05
active: S. cerevisiae deletion strains, locus YKR091W, strain srl3, stronger effect = lower value 1.11 [resistant] | S. cerevisiae deletion strains, locus YLL001W, strain dnm1, stronger effect = lower value 1.18 [resistant] | S. cerevisiae deletion strains, locus YLR357W, strain rsc2, stronger effect = lower value 1.45 [resistant]
